# Measured values as given in the supplement of paper PMC9446081.
# ± gives the standard deviation of the averaged measurements.
# Target: T1, MurD (UniProt P14900)
# T1 sequence (whole entry): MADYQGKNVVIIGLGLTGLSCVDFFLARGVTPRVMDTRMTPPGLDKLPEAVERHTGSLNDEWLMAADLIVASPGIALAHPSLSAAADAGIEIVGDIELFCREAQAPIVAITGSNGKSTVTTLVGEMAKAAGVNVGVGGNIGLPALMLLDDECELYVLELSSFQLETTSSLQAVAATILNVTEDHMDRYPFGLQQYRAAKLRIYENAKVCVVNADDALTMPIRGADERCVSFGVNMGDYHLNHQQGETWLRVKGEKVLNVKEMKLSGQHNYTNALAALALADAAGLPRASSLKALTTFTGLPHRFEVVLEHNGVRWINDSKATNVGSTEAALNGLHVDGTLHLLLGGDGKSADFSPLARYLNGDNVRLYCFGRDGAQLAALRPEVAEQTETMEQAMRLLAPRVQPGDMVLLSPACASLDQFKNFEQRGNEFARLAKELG
# Assay: relative enzymatic activity vs untreated control (fraction); higher = less inhibition
# Settings: 100 µM; incubation time: 2 h at 37 C
# Experimental: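 In vitro enzymatic inhibition assays (ProFoldin kits) for 12 purified essential E. coli enzymes or complexes, each treated with 218 active antibacterial compounds at 100 µM for 2 h at 37°C. Read-outs were fluorescence or absorbance (phosphate detection, dye binding), converted to activity via standard curves and expressed relative to untreated DMSO controls.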
row,Compound,relative enzymatic activity
1,[O-][n+]1ccccc1[S][Zn][S]c1cccc[n+]1[O-],0.587 ± 0.4
2,CN[C@H]1C[C@@H](N)[C@H](O)[C@@H](O[C@@H]2O[C@H](CO)[C@H](O)[C@@H]3O[C@@]4(O[C@H]23)O[C@H]([C@@H](N)CO)[C@H](O)[C@H](O)[C@H]4O)[C@@H]1O,0.592 ± 0.39
3,O=S(=O)(O)O.Oc1cccc2cccnc12,0.564 ± 0.35
4,O=[N+]([O-])c1ccc(N(CCO)CCO)c2c1no[n+]2[O-],0.623 ± 0.41
5,Cc1nc2c(=O)n(C)c(=O)nc-2n(C)n1,0.174 ± 0.24
6,CN1C(=O)[C@]23CC4=CC=C[C@H](O)[C@H]4N2C(=O)[C@@]1(CO)SS3,0.574 ± 0.39
7,O=[N+]([O-])C(Br)(CO)CO,0.486 ± 0.48
8,CCCCCCCCCCCCCCCC[N+](C)(C)C.[Br-],0.256 ± 0.17
9,Cc1c(N)nc([C@H](CC(N)=O)NC[C@@H](N)C(N)=O)nc1C(=O)N[C@H](C(=O)N[C@@H](C)[C@H](O)[C@@H](C)C(=O)N[C@@H](C(=O)NCCc1nc(-c2nc(C(=O)NCCC[S+](C)C)cs2)cs1)[C@@H](C)O)[C@@H](O[C@H]1O[C@H](CO)[C@H](O)[C@@H](O)[C@H]1O[C@H]1O[C@H](CO)[C@@H](O)[C@H](OC(N)=O)[C@@H]1O)c1cnc[nH]1,0.624 ± 0.45
10,O=C1C=C2C(=CCOC2O)O1 (centres undefined),0.611 ± 0.42
11,Cn1ncnc2c(=O)n(C)c(=O)nc1-2,0.598 ± 0.36
12,C[CH2][Hg][S]c1ccccc1C(=O)[O-].[Na+],0.657 ± 0.43
13,CN(C)[C@@H]1C(=O)C(C(N)=O)=C(O)[C@@]2(O)C(O)=C3C(=O)c4c(O)cccc4[C@](C)(O)[C@H]3C[C@@H]12,0.606 ± 0.43
14,Cc1c(N)nc([C@H](CC(N)=O)NC[C@@H](N)C(N)=O)nc1C(=O)N[C@H](C(=O)N[C@@H](C)[C@H](O)[C@@H](C)C(=O)N[C@@H](C(=O)NCCc1nc(-c2nc(C(=O)NCCC[S+](C)C)cs2)cs1)[C@@H](C)O)[C@@H](O[C@H]1O[C@H](CO)[C@H](O)[C@@H](O)[C@H]1O[C@H]1O[C@H](CO)[C@@H](O)[C@H](OC(N)=O)[C@@H]1O)c1c[nH]cn1,0.969 ± 0.9
15,CN(C)[C@@H]1C(=O)[C@@H](C(N)=O)C(=O)[C@@]2(O)C(=O)[C@H]3C(=O)c4c(O)ccc(Cl)c4[C@@](C)(O)[C@H]3C[C@@H]12,0.607 ± 0.41
16,CCCCCCCCCCCCCCCC[n+]1ccccc1.[Cl-],0.0847 ± 0.0065
17,CN(C)[C@@H]1C(=O)[C@H](C(N)=O)C(=O)[C@@]2(O)C(=O)[C@@H]3C(=O)c4c(O)cccc4[C@@](C)(O)[C@H]3C[C@@H]12,0.603 ± 0.41
18,CCCCCCCCCCCCCCCC[n+]1ccccc1,0.191 ± 0.13
19,Oc1cc(Cl)ccc1Oc1ccc(Cl)cc1Cl,0.759 ± 0.41
20,CNC1C(O)C(OC2C(N)CC(N)C(OC3OC(C(C)O)C(O)C(O)C3N)C2O)OCC1(C)O (centres undefined),0.592 ± 0.38
21,CC(=O)[O][Hg][c]1ccccc1,0.226 ± 0.14
22,CCn1cc(C(=O)[O-])c(=O)c2cc3c(cc21)OCO3.[K+],0.598 ± 0.42
23,CC(=O)Oc1ccc(Cl)c2cccnc12,0.611 ± 0.41
24,COP(=S)(OC)Oc1cc(Cl)c(Cl)cc1Cl,0.655 ± 0.44
